Assay results from PubChem BioAssay (EPA / NIEHS).
Active and inactive are the calls of the source. The calls were made as follows: active = hit-call score of the fitted dose curve at least 0.9, where 1 is the maximum; inactive = score below 0.9.

Tests used:
[1] = ATG_CRE_CIS: Attagene CIS-FACTORIAL HepG2 Assay for human cAMP Responsive Element (CRE) binding protein 3 (AID 2282926); settings: HepG2 CRE cis-reporter, Attagene multiplexed mRNA; actives raise or lower the signal
Method in brief: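 Endogenous CRE-binding activity in HepG2 is reported through a cis-regulated transfected reporter. Following a day of exposure, mRNA levels are determined by reverse transcription PCR and fluorescent fragment analysis; fits run in both directions versus DMSO.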

[2] = molecular target: CCAAT/enhancer-binding protein beta (Homo sapiens) (UniProt P17676); experiment: ATG_C_EBP_CIS: Attagene CIS-FACTORIAL HepG2 Assay for human CCAAT/Enhancer Binding Protein (C/EBP) beta (AID 2282927); settings: HepG2 Attagene cis-factorial transcription factor reporter; actives raise or lower the signal
Method in brief: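 Transiently transfected HepG2 (MRTU library, endogenous TF-driven promoters); 24 h dosing; total RNA → oligo(dT) RT → PCR → 6-FAM primer extension → HpaI digest → CE; fit bidirectionally vs DMSO.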

[3] = ATG_CMV_CIS: Attagene CIS-FACTORIAL HepG2 Assay for human CMV (Internal Marker) (AID 2282928); settings: HepG2 CMV promoter reporter, transcription factor profiling; actives raise or lower the signal;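 also: endpoint acts as a background internal control marker rather than a target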
Method in brief: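 Endogenous transcription factor activity read in HepG2 via transfected cis-promoter reporter units. After 24 h dosing, reporter mRNA measured by RT-PCR/capillary electrophoresis; gain or loss of signal fit relative to DMSO.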

[4] = ATG_DR4_LXR_CIS: Attagene CIS-FACTORIAL HepG2 Assay for human Liver X Receptor (LXR), DR4 submotif (AID 2282929); settings: HepG2 Attagene DR4 cis-reporter, mRNA transcription; actives raise or lower the signal
Method in brief: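 Fluorescence intensity of labelled reporter cDNA fragments, separated by capillary electrophoresis, gives the signal. HepG2 cells bearing cis-regulated reporter constructs were treated 24 h; activity fitted bidirectionally relative to DMSO negative control.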

[5] = molecular target: Aryl hydrocarbon receptor (Homo sapiens) (UniProt P35869); experiment: ATG_Ahr_CIS: Attagene CIS-FACTORIAL HepG2 Assay for human Aryl Hydrocarbon Receptor (Ahr) (AID 2282930); settings: HepG2 AhR cis-factorial reporter transcription; actives raise or lower the signal
Method in brief: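 Read-out: reporter mRNA quantified by RT-PCR with fluorescent primer extension and capillary electrophoresis. Human HepG2 liver cells carried transfected cis-promoter reporter units and were exposed to chemical for 24 h; gain or loss fitted relative to DMSO.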

[6] = ATG_AP_1_CIS: Attagene CIS-FACTORIAL HepG2 Assay for human Activator Protein 1 (AP-1) (AID 2282931); settings: HepG2 Attagene cis-factorial AP-1 reporter mRNA; actives raise or lower the signal
Method in brief: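 Multiplexed HepG2 reporter assay, 24 h dosing. mRNA induction detected by RT-PCR plus capillary electrophoresis. Activity fitted in both directions against DMSO.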

[7] = ATG_BRE_CIS: Attagene CIS-FACTORIAL HepG2 Assay for human Bone Morphogenetic Protein (BMP) Response Element (BRE) (AID 2282933); settings: HepG2 BMP response element reporter, Attagene transcription factor profiling; actives raise or lower the signal
Method in brief: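 Endogenous transcription factor activity read in transiently transfected HepG2 cells after 24 h chemical exposure. Bidirectional curve fitting against DMSO; readout is reporter transcript level by RT-PCR with capillary electrophoresis of labelled products.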

[8] = molecular target: Retinoic acid receptor alpha (Homo sapiens) (UniProt P10276); experiment: ATG_DR5_RAR_CIS: Attagene CIS-FACTORIAL HepG2 Assay for human Retinoic Acid Receptor Alpha (RARE), DR5 submotif (AID 2282934); settings: HepG2 Attagene cis-factorial RARE DR5 reporter, mRNA; actives raise or lower the signal;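 as to AC50: reporter responds to endogenous RAR alpha beta and gamma in HepG2 not RARA alone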
Method in brief: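 Read-out: DR5-driven reporter transcript measured by RT-PCR, 6-FAM primer extension, HpaI digest and capillary electrophoresis. Human HepG2 liver cells carry transiently transfected cis-element reporter constructs; dosing lasts 24 h. Gain or loss of signal fitted against DMSO baseline.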

[9] = molecular target: Transcription factor E2F1 (Homo sapiens) (UniProt Q01094); experiment: ATG_E2F_CIS: Attagene CIS-FACTORIAL HepG2 Assay for human E2F Transcription Factor 1 (AID 2282935); settings: HepG2 Attagene cis-reporter, E2F reporter RNA transcripts; actives raise or lower the signal
Method in brief: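 Endogenous E2F1 activity read through cis-promoter reporter units transfected into HepG2. After 24 h compound treatment, reporter mRNA measured by RT-PCR, HpaI digestion and capillary electrophoresis. Bidirectional fit versus DMSO.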

[10] = ATG_E_Box_CIS: Attagene CIS-FACTORIAL HepG2 Assay for human Enhancer Box (E-box) (AID 2282936); settings: HepG2 E-box cis-reporter transcription, actives raise or lower the signal
Method in brief: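 HepG2 cells transiently transfected with multiplexed cis-element reporter units, dosed 24 h; reporter mRNA quantified by RT-PCR, 6-FAM labelling, HpaI digestion and capillary electrophoresis. E-box (USF1) signal fitted bidirectionally vs DMSO.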

[11] = ATG_M_61_CIS: Attagene CIS-FACTORIAL HepG2 Assay for M61 Transcription Factor (Internal Marker) (AID 2282937); settings: HepG2 Attagene CIS-FACTORIAL M61 internal marker reporter; actives raise or lower the signal
Method in brief: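 Endogenous transcription factor activity in HepG2 is read through transiently transfected cis-element reporter units. After 24 h dosing, RNA undergoes reverse transcription, PCR and primer extension with 6-FAM before capillary electrophoresis; DMSO-referenced bidirectional fit.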

[12] = ATG_M_19_CIS: Attagene CIS-FACTORIAL HepG2 Assay for M19 Transcription Factor (Internal Marker) (AID 2282939); settings: HepG2 Attagene CIS-FACTORIAL M19 internal marker reporter; actives raise or lower the signal
Method in brief: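 Internal marker readout, fitted in both directions against DMSO, from HepG2 cells carrying transfected cis-element reporter constructs; RT-PCR and capillary electrophoresis of reporter mRNA after 24 h exposure.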

[13] = ATG_EGR_CIS: Attagene CIS-FACTORIAL HepG2 Assay for human Early Growth Response 1 (EGR1) (AID 2282938); settings: HepG2 Attagene CIS-FACTORIAL EGR reporter mRNA; actives raise or lower the signal
Method in brief: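 Activity is taken as induction or loss of reporter mRNA versus DMSO, fitted bidirectionally. Transcripts from cis-regulated reporter units in transiently transfected HepG2 were measured after 24 h by RT-PCR with capillary electrophoresis.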

[14] = ATG_AP_2_CIS: Attagene CIS-FACTORIAL HepG2 Assay for human Activator Protein 2 (AP-2) (AID 2282932); settings: HepG2 AP-2 cis-reporter, Attagene transcription factor profiling; actives raise or lower the signal
Method in brief: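 HepG2 cells transiently transfected with cis-element reporter units and exposed for 24 h. Reporter mRNA measured by RT-PCR, FAM labelling, HpaI digestion and capillary electrophoresis. Changes in either direction fitted relative to DMSO.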

Sequence of Aryl hydrocarbon receptor (Homo sapiens) (P35869 whole entry, looked up): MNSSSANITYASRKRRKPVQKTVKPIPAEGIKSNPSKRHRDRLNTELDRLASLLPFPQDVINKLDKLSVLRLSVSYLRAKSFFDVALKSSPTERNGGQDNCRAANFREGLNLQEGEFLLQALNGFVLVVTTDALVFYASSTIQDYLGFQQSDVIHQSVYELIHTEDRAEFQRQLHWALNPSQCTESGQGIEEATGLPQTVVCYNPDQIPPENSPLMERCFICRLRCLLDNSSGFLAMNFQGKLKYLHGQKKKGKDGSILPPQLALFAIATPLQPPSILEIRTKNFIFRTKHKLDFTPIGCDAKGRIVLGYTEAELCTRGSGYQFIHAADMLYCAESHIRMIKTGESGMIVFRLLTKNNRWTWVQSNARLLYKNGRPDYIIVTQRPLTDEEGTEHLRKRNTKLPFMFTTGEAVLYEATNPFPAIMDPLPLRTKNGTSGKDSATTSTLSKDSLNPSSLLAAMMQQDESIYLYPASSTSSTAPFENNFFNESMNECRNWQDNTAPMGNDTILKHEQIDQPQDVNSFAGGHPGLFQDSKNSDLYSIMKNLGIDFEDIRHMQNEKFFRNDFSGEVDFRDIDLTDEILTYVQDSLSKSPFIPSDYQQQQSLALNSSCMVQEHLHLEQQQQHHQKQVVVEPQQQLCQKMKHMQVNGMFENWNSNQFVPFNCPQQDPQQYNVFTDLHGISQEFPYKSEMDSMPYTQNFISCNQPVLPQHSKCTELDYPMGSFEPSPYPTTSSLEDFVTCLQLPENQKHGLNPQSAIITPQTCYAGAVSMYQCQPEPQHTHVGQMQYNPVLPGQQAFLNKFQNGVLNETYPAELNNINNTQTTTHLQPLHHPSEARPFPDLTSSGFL
Sequence of Transcription factor E2F1 (Homo sapiens) (Q01094 whole entry, looked up): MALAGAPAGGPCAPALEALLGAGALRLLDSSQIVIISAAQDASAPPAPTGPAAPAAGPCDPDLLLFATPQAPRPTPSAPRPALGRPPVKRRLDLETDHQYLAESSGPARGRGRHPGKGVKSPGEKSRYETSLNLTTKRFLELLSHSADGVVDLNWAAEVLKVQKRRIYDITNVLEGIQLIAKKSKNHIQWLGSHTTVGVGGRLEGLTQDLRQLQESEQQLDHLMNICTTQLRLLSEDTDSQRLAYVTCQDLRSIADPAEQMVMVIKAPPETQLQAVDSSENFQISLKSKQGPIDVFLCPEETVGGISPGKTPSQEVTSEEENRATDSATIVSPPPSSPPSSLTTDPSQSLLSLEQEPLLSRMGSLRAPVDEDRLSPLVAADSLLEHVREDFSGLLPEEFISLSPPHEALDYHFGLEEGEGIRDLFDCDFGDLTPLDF
Sequence of Retinoic acid receptor alpha (Homo sapiens) (P10276 whole entry, looked up): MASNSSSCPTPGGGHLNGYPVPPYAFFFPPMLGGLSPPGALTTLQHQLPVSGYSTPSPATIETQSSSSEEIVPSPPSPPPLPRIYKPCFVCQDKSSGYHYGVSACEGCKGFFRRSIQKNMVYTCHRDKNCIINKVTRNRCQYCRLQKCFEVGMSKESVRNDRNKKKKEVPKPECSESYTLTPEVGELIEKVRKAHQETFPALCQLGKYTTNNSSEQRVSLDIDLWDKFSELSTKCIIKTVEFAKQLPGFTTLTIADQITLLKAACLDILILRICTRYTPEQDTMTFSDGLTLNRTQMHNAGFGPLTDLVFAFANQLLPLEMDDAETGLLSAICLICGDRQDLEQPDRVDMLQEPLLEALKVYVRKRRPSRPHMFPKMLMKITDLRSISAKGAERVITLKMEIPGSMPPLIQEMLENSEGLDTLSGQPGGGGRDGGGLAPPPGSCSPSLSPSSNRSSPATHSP
Sequence of CCAAT/enhancer-binding protein beta (Homo sapiens) (P17676 whole entry, looked up): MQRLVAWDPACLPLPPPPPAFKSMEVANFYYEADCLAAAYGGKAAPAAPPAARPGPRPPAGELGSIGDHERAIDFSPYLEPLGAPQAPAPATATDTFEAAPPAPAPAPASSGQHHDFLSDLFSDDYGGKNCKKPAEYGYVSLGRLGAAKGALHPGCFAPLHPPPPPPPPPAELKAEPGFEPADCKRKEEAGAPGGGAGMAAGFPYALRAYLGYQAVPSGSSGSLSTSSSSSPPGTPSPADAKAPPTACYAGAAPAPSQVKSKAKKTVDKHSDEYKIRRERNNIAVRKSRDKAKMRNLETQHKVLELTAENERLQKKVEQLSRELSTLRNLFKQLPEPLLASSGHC

O=S(=O)(F)C(F)(F)C(F)(F)C(F)(F)C(F)(F)F
outcome [1]: inactive
outcome [2]: inactive
outcome [3]: inactive
outcome [4]: inactive
outcome [5]: inactive
outcome [6]: inactive
outcome [7]: inactive
outcome [8]: inactive
outcome [9]: inactive
outcome [10]: inactive
outcome [11]: inactive
outcome [12]: inactive

O=c1[nH]c(=O)n(Cl)c(=O)n1Cl
outcome [1]: inactive
outcome [2]: inactive
outcome [3]: inactive
outcome [4]: inactive
outcome [5]: inactive
outcome [6]: inactive
outcome [7]: inactive
outcome [10]: inactive
outcome [11]: inactive
outcome [13]: inactive
outcome [12]: inactive

Fc1cccc(Cl)c1CCl
AC50 [1]: 41.8 µM (active)
outcome [2]: inactive
outcome [3]: inactive
outcome [4]: inactive
outcome [5]: inactive
outcome [14]: inactive
outcome [7]: inactive
outcome [8]: inactive
outcome [10]: inactive
outcome [11]: inactive
outcome [13]: inactive
outcome [12]: inactive

BrCc1ccc(Br)cc1
outcome [1]: inactive
outcome [2]: inactive
outcome [3]: inactive
outcome [4]: inactive
AC50 [5]: 60.9 µM (active)
outcome [14]: inactive
outcome [7]: inactive
outcome [8]: inactive
outcome [9]: inactive
outcome [10]: inactive
outcome [11]: inactive
outcome [13]: inactive
outcome [12]: inactive

OC[P+](CO)(CO)CO
outcome [1]: inactive
outcome [2]: inactive
outcome [3]: inactive
outcome [4]: inactive
outcome [5]: inactive
outcome [14]: inactive
outcome [7]: inactive
outcome [8]: inactive
outcome [10]: inactive
outcome [11]: inactive
outcome [13]: inactive
outcome [12]: inactive

CCOc1ccc(N)cc1
outcome [1]: inactive
outcome [2]: inactive
outcome [3]: inactive
outcome [4]: inactive
outcome [5]: inactive
outcome [14]: inactive
outcome [7]: inactive
outcome [8]: inactive
outcome [9]: inactive
outcome [10]: inactive
outcome [11]: inactive
outcome [13]: inactive

CCCCN(CCCC)C(=S)[S-].CCCCN(CCCC)C(=S)[S-].[Ni+2]
outcome [1]: inactive
outcome [2]: inactive
outcome [3]: inactive
outcome [4]: inactive
outcome [5]: inactive
outcome [14]: inactive
outcome [7]: inactive
outcome [8]: inactive
outcome [10]: inactive
outcome [11]: inactive
outcome [12]: inactive

ClCc1ccccc1Cl
AC50 [1]: 83.5 µM (active)
outcome [2]: inactive
outcome [3]: inactive
AC50 [4]: 50.6 µM (active)
outcome [5]: inactive
outcome [14]: inactive
outcome [7]: inactive
outcome [8]: inactive
outcome [9]: inactive
outcome [10]: inactive
outcome [11]: inactive
outcome [13]: inactive
outcome [12]: inactive

O=C(NC(=O)c1c(F)cccc1F)Nc1cc(Cl)c(F)c(Cl)c1F
outcome [1]: inactive
outcome [2]: inactive
outcome [3]: inactive
AC50 [4]: 0.512 µM (active)
outcome [5]: inactive
outcome [14]: inactive
outcome [7]: inactive
outcome [8]: inactive
outcome [9]: inactive
outcome [11]: inactive
outcome [13]: inactive
outcome [12]: inactive

O=C(O)CC(O)(CC(=O)O)C(=O)O
outcome [1]: inactive
outcome [2]: inactive
outcome [3]: inactive
outcome [4]: inactive
outcome [5]: inactive
outcome [6]: inactive
outcome [7]: inactive
outcome [9]: inactive
outcome [10]: inactive
outcome [11]: inactive
outcome [13]: inactive
outcome [12]: inactive

Cc1c([N+](=O)[O-])c(C)c([N+](=O)[O-])c(C(C)(C)C)c1[N+](=O)[O-]
outcome [1]: inactive
outcome [2]: inactive
AC50 [3]: 100 µM (active)
AC50 [4]: 60.7 µM (active)
outcome [5]: inactive
outcome [6]: inactive
outcome [7]: inactive
AC50 [8]: 3.83 µM (active)
outcome [9]: inactive
outcome [10]: inactive
outcome [11]: inactive
outcome [12]: inactive

O=S(=O)(c1ccc(Cl)cc1)c1cc(Cl)c(Cl)cc1Cl
AC50 [1]: 37.8 µM (active)
outcome [2]: inactive
AC50 [3]: 42.5 µM (active)
AC50 [4]: 40.9 µM (active)
outcome [5]: inactive
outcome [14]: inactive
outcome [7]: inactive
AC50 [8]: 100 µM (active)
outcome [9]: inactive
outcome [10]: inactive
outcome [11]: inactive
outcome [12]: inactive

Nc1nc(N)nc(Cl)n1
outcome [1]: inactive
outcome [2]: inactive
outcome [3]: inactive
outcome [4]: inactive
outcome [5]: inactive
outcome [14]: inactive
outcome [7]: inactive
outcome [8]: inactive
outcome [11]: inactive
outcome [13]: inactive
outcome [12]: inactive

C[As+](C)(C)CC(=O)[O-]
outcome [1]: inactive
outcome [2]: inactive
outcome [3]: inactive
outcome [4]: inactive
outcome [5]: inactive
outcome [14]: inactive
outcome [7]: inactive
outcome [8]: inactive
outcome [10]: inactive
outcome [11]: inactive
outcome [13]: inactive

O=S(=O)(Oc1ccc(Cl)cc1)c1ccc(Cl)cc1
outcome [1]: inactive
outcome [2]: inactive
AC50 [3]: 49 µM (active)
AC50 [4]: 34.9 µM (active)
outcome [5]: inactive
outcome [14]: inactive
outcome [7]: inactive
outcome [8]: inactive
outcome [10]: inactive
outcome [11]: inactive
outcome [13]: inactive
outcome [12]: inactive

Cc1cc(SCc2sc(-c3ccc(C(F)(F)F)c(F)c3)nc2C)ccc1OCC(=O)O
outcome [1]: inactive
outcome [2]: inactive
outcome [3]: inactive
AC50 [4]: 23.8 µM (active)
outcome [5]: inactive
outcome [6]: inactive
outcome [7]: inactive
outcome [8]: inactive
outcome [9]: inactive
outcome [10]: inactive
outcome [11]: inactive
AC50 [13]: 26.3 µM (active)

CCCCOC(C)=O
outcome [1]: inactive
outcome [2]: inactive
outcome [3]: inactive
outcome [4]: inactive
outcome [5]: inactive
outcome [6]: inactive
outcome [8]: inactive
outcome [9]: inactive
outcome [10]: inactive
outcome [11]: inactive
outcome [13]: inactive
outcome [12]: inactive

CCOP(=O)(OCC)SCCSCC
outcome [1]: inactive
outcome [2]: inactive
outcome [3]: inactive
outcome [4]: inactive
outcome [5]: inactive
outcome [14]: inactive
outcome [8]: inactive
outcome [9]: inactive
outcome [10]: inactive
outcome [11]: inactive
outcome [13]: inactive
outcome [12]: inactive

C=CCOC(N)=O
outcome [1]: inactive
outcome [2]: inactive
outcome [4]: inactive
outcome [5]: inactive
outcome [6]: inactive
outcome [14]: inactive
outcome [7]: inactive
outcome [8]: inactive
outcome [9]: inactive
outcome [11]: inactive
outcome [13]: inactive
outcome [12]: inactive
